Among all 69,000 compounds or so, about 8,600 (12%) showed an effect of 50% or more. The sample holds strong results, similar compounds and a random draw of the others, so the mix is not that of the screen.

In the experiment the test system is Plasmodium berghei. Briefly: Screen against P. berghei liver stage (PbLuc), transformed with Luciferase, at 10uM. Particulars: tested at 10 uM. The format is functional, HepG2.
As to `CCOC(=O)[C@@H]1[C@H]2CN(C(=O)OC)CCN2C[C@H]1c1ccccc1`, the INHIBITION is on record as -43.6%. With `CCN1CCN(CCCNC(=O)NC(C)c2nncn2C)CC1` (centres undefined) the figure was 40%.

Consider `CCN1CC[C@@]2(C(=O)Nc3ccccc3)CCN(S(C)(=O)=O)CC[C@@H]12`, for which the INHIBITION was determined as 35.8%. With `O=C1NC2(CCN(C(=O)c3ccccc3)CC2)CC1c1cccnc1` (centres undefined) the figure was -8.19%. As to `Cc1cc(CN2CCN(C(=O)NC(C)c3cccs3)CC2)on1` (centres undefined), the INHIBITION is recorded as 38.9%.

As for `O=C(c1cccnc1)N1CCC[C@]2(C[C@H](Oc3ncccc3F)CO2)C1`, the INHIBITION is recorded as -7.59%. With `COCCN1CCN(c2ncnc3nc(C)cc(C)c23)CC1` the figure was -14.1%; with `CCCS(=O)(=O)N1C[C@@H](c2nc(C)no2)C[C@H]2OCC[C@H]21`, 33%; with `Brc1ccc(NCc2ccc(Cn3ccnc3)cc2)nc1`, -51.4%. For `CC(C)N(C)Cc1nnc2n1CCN(CC1CC1)CC2`, the INHIBITION is 20.1%.

As for `COCC(O)CNc1ccc(C#N)cc1C(F)(F)F` (centres undefined), the INHIBITION is recorded as 77.7%. As for `COc1ccc2c(ccn2CCC(=O)NCc2ccc(C(=O)O)cc2)c1`, the INHIBITION stood at 7.83%. With `COc1cc(COCC2CCN(Cc3cccnc3)CC2)cc(OC)c1` the figure was 5.11%; with `COCCCNC(=O)CN(C)C(=O)c1ccc(OC)cc1O`, 7.925%; with `Cc1cc(CN2C[C@@H](C)[C@@]3(CCN(CC(=O)N(C)C)C3=O)C2)oc1C`, 51.2%.

In the case of `Cc1nn(Cn2ccc(C(=O)N3CCC(C)CC3)n2)c(C)c1Cl`, the INHIBITION is -20.8%. In the case of `COc1ccc(C(=O)NCc2ccc(C(=O)O)o2)cc1` it was 10.6%.

Consider `CC1N(CC2CC2)C(=O)COC12CCN(C(=O)c1ccncc1)CC2` (centres undefined), for which the INHIBITION was 48.2%. In the case of `Cc1ccccc1C(=O)N1C[C@@H]2C(CN(C)CCc3ccccn3)[C@@H]2C1` (some centres undefined) it was 55.4%. With `Cc1ccc(C2CN(c3nnc(C(F)F)s3)CCO2)c(C)c1` (centres undefined) the figure was 57.4%; with `CC(C)CC(=O)NS(=O)(=O)c1ccc2c(c1)OCCCO2`, -7.81%; with `Cn1cc(N2C(=O)CC[C@@H]3[C@H]2CCN3CCc2ccccc2)cn1`, 17.4%. In the case of `CCC1COCCN1C(=O)NCc1nccn1Cc1ccccc1` (centres undefined) it was 40.7%; in that of `CC(C)(C)c1cc(NC(=O)C2COCCO2)n(-c2ccccn2)n1` (centres undefined), 30.7%. In the case of `CCN1Cc2ccccc2CC2(CCN(CC(=O)O)CC2)C1=O`, the INHIBITION came to 37.5%. In the case of `CCc1nc(C)c(-c2nccn2CC2CCCCO2)[nH]1` (centres undefined) it was -10.2%. Regarding `COc1cc(C(=O)NCc2ccc3c(c2)CCCN3C)cc(OC)c1Br`, the INHIBITION was 34.7%. On to `COc1cccc(C2CC(=O)Nc3c2cnn3C(C)(C)C)c1` (centres undefined), for which the INHIBITION was found to be -38.6%.

As to `Cc1ccccc1C(=O)N1CCOC(c2ncc(CN(C)C)[nH]2)C1` (centres undefined), the INHIBITION is -10.4%.

On to `COc1ccc2cc(C3CN(C(=O)C4CCOCC4)CCO3)ccc2c1` (centres undefined), for which the INHIBITION is given as 66.8%.

For the molecule `Cc1ccc(OC(C)CNC(=O)c2c[nH]nn2)cc1` (centres undefined), the INHIBITION worked out at 0.0944%.

Consider `CC(=O)N1CCN(c2cnnc(N3CCCC3)c2)CC1`, for which the INHIBITION turned out to be 31.9%. For the molecule `CC(=O)N1CCN(c2nc(C(F)(F)F)nc3sc(C)c(C)c23)CC1`, the INHIBITION amounted to 34.4%.

In the case of `CCOCCN1Cc2ncn(C)c2C(COCC2CCOCC2)C1` (centres undefined), the INHIBITION turned out to be 36.9%.

As for `Cc1nc(N)cc(NCc2csc(N(C)C)n2)n1`, the INHIBITION was determined as -84.1%. With `CN1CCN(C(=O)c2ccc3c(c2)[nH]c(=O)n3C2CCCC2)CC1` the figure was 58.2%. In the case of `COCCn1ccnc1C1CCCN(c2ncnc3c2CCC3)C1` (centres undefined) it was 57.5%; in that of `CCn1nc(CC(C)C)cc1C(=O)NCc1c(C)cc(C)nc1OC`, 47.3%.

Consider `Cc1noc(C)c1CNCC1Cn2nncc2CO1` (centres undefined), for which the INHIBITION is on record as 40.3%. With `CCN(CC)S(=O)(=O)c1ccc2c(c1)N(Cc1ccccn1)C(=O)CS2`, the INHIBITION is on record as 13.1%. With `Cc1cnn(CC2CCCCN2C(=O)c2n[nH]c3ccccc23)c1` (centres undefined) the figure was -43.5%. With `CN1CCC(Nc2ccc(F)cc2OCC(F)(F)F)C1=O` (centres undefined) the figure was -0.378%.

Take `Cc1noc([C@@]23CCO[C@@H]2CCN(C(=O)c2sccc2C)C3)n1`: the INHIBITION stood at -4.56%. In the case of `O=C(NC1CC1)[C@H]1C[C@H]2OCC[C@H]2N(Cc2cccc3ccccc23)C1` it was 11.4%.

On to `Nc1cc(C(=O)NCC2CCN(CCc3ccccc3)C2)ccn1` (centres undefined), for which the INHIBITION is 37.2%. In the case of `Fc1ccc(-c2nc(CN3CCCC3Cn3cncn3)co2)cc1F` (centres undefined) it was 33.7%; in that of `COCCC(=O)NCC1COc2cc(OC)ccc2C1` (centres undefined), 72.7%; in that of `O[C@@]1(CNCC2(Cn3cccn3)CC2)CCCN2CCCC[C@@H]21`, 1.56%.

With `Cn1nc(COCC2CC2)c2c1CCN(Cc1ccco1)C2`, the INHIBITION is reported as -12.2%. With `c1coc(CN2CCc3nnc(COc4cncnc4)n3CC2)c1` the figure was 10.6%.

With `COCC(=O)N1CCN(C(=O)c2scnc2C)CC1`, the INHIBITION is recorded as 21.3%. In the case of `O=C(NC1CCC1)C1=NOC2(CCN(Cc3ccccc3)C2)C1` (centres undefined) it was 57.9%. Consider `COCCOCC(=O)NC1CCN(c2ccccn2)CC1`, for which the INHIBITION is listed as 51.3%. In the case of `CN(C)C(=O)CN1C[C@H]2CCN(C(=O)c3ccccc3)CC[C@H]2S1(=O)=O` it was 44.2%.

Source of the values: ChEMBL document CHEMBL4513216, “Probing the Open Global Health Chemical Diversity Library for Multistage-Active Starting Points for Next-Generation Antimalarials” (ACS Infect Dis, 2020).
